The panel holds about 83,000 compounds, 20% with a hit somewhere; the sample as a whole holds those more often.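 Cell lines were cultured in 96-well plates, exposed to a single compound concentration, and assessed for percent growth 48 hours later.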 A number with no mark means an inactive call. Active and inactive are the calls of the source. How the source made its calls: active means growth percent below 10; inactive means the rest.
What was measured:
Experiment in all cases: NCI-60 one-dose screen, 48 h (100 = growth as untreated, 0 = no growth, -100 = all killed)
Settings in all cases: 10 µM unless noted
[1] = test system: SK-MEL-2 melanoma
[2] = test system: EKVX NSCLC
[3] = test system: SN12C renal
[4] = test system: UO-31 renal
[5] = test system: TK-10 renal
[6] = test system: ACHN renal
[7] = test system: CAKI-1 renal
[8] = test system: A498 renal
[9] = test system: CCRF-CEM leukemia
[10] = test system: MOLT-4 leukemia

Structure (SMILES)	growth [1]	growth [2]	growth [3]	growth [4]	growth [5]	growth [6]	growth [7]	growth [8]	growth [9]	growth [10]
CCN(CC)CCN1C(=O)c2c(c3c4ccccc4[nH]c3c3ccc4ccccc4c23)C1=O	97.7%	18.6%	-89.2% (active)	14.3%	-86.2% (active)	36.6%	50.7%	35.1%	-8.15% (active)	-29.5% (active)
COc1cc(/C=C/c2cc(/C=C/c3ccc(O)c(OC)c3)n(C(=O)Nc3ccc(Cl)cc3)n2)ccc1O	-23.5% (active)	16.9%	9% (active)	2.71% (active)	23.1%	9.29% (active)	0.131% (active)	-0.596% (active)	4.45% (active)	-2% (active)
C[N+]1=C(/C=C/c2ccccc2Cl)C(C)(C)c2ccccc21	109%	96.9%	103%	71.5%	114%	110%	89%	87.1%	47.1%	70.3%
COc1ccc(-c2nc3c(c(-c4ccc(Cl)cc4)nn3-c3ccccc3)c(-c3ccccc3)c2C#N)cc1	109%	107%	105%	101%	120%	107%	94.8%	111%	102%	102%
CN(C)CCC(CCN(C)C)(C(=O)O)c1ccccc1	102%	107%	98.4%	88.3%	106%	98.5%	95.4%	90.4%	100%	109%
C=C1CC[C@@H]2C(C)(C)[C@H](O)CC[C@@]2(C)[C@@H]1COc1ccc2ccc(=O)oc2c1	63.8%	57.8%	67.3%	-3.4% (active)	96.3%	49%	39.6%	64.5%	26.2%	31.6%
N#Cc1c(-c2ccccc2)cc(-c2ccccc2)n(CCCCC(=O)NO)c1=O	40.6%	30.6%	23.2%	-51.6% (active)	28.4%	2.83% (active)	1% (active)	13.2%	11.9%	11.4%
O=C(C1=Cc2cc3ccccc3n2Cc2cnnn21)c1ccc(F)cc1	103%	96.2%	97.6%	88.6%	107%	103%	90.9%	79.9%	97.8%	89%
Cc1ccc(-c2nc(SCC(=O)N3CCN(c4cc5c(cc4F)c(=O)c(C(=O)O)cn5C4CC4)CC3)nc(Cl)c2C#N)cc1	97.8%	96.1%	96.3%	82.1%	104%	106%	94.7%	103%	106%	105%
O=C(Nc1ccccc1O)c1ccc(CNc2ccnc(C(F)(F)F)c2)cc1	52.4%	52.7%	48.8%	29.2%	96.2%	43%	29.6%	66.4%	-8.29% (active)	9.24% (active)
CCOC(=O)C(CCN(C)C)c1ccccc1 (stereo not given)	101%	101%	99.5%	90.9%	95%	104%	94.5%	107%	93.2%	116%
CCOC(=O)CC[C@H](NC(=O)c1ccc(N(C)Cc2cnc3nc(N)nc(N)c3n2)c2ccccc12)C(=O)OCC	51.9%	75.2%	35.6%	20.9%	43.8%	25%	24.1%	35.1%	10.5%	24.8%
Cc1ccc(C)c2c1sc1nc(N3CCOCC3)c(C#N)c(=O)n12	110%	80.2%	104%	74.9%	154%	105%	105%	75.7%	83.1%	110%
C=C1C(=O)O[C@@H]2C3C(=C(C)CC[C@@H]12)CC1O[C@]13C (stereo not given in full)	90.4% [6.75 µM]	91.5% [6.75 µM]	86.6% [6.75 µM]	54.5% [6.75 µM]	40.5% [6.75 µM]	73.2% [6.75 µM]	90.1% [6.75 µM]	103% [6.75 µM]	23.2% [6.75 µM]	84% [6.75 µM]
Cc1ccc2c(c1)sc1nc(-c3c[nH]c4ccccc34)c(Nc3ccccc3)n12	109%	101%	102%	77.3%	114%	100%	79.8%	109%	107%	98.7%
O=C(O)CC(C(=O)O)/C(=C\c1ccccc1)c1ccccc1 (stereo not given)	109%	110%	104%	89.1%	108%	104%	103%	93%	94.6%	98.9%
C1CCC(N2CN3c4nonc4N4CN(C5CCCCC5)CN5c6nonc6N(C2)C3C45)CC1 (stereo not given)	102%	82.4%	92.4%	71.9%	102%	103%	84.9%	92.9%	51%	91.8%
CN1CCN(Cc2ccc(NC(=O)c3cncc(C#Cc4cnc(N)cc4C#N)c3)cc2C(F)(F)F)CC1	-65.9% (active)	34.3%	13.5%	1.25% (active)	19.4%	10.3%	-9.35% (active)	-8.99% (active)	6.94% (active)	4.83% (active)
CC(C)NS(=O)(=O)/N=C1\NC(=O)NC1=C(Cl)Cl	95.6%	103%	94.8%	102%	116%	113%	91.6%	116%	81.4%	87%
CS(=O)(=O)Nc1cc(-c2ccc3ncnc(Nc4ccc5c(cnn5Cc5ccncc5)c4)c3c2)cnc1Cl	-0.132% (active)	75.9%	54.7%	57.5%	39.1%	89.9%	40.7%	2.83% (active)	33.1%	57.1%
Cc1c2ncccc2nc2[nH]c3ccc(OCCN(C)C)cc3c12	33.7%	49.2%	13.9%	19.1%	31%	10.6%	63.3%	79.9%	6.43% (active)	9.61% (active)
Cc1cc(N2CCN(CC(=O)Nc3ccc4c(ccn4Cc4ccccc4)c3)CC2)nc(N2CCOCC2)n1	93%	74.8%	87%	49%	88.2%	100%	88%	22.9%	5.84% (active)	77.8%
CC1=Nc2cnc(Nc3ccc(N4CCCCC4)cc3)nc2Nc2ccccc21	86%	68.8%	69.7%	49.7%	97.3%	68.1%	79.3%	55.8%	31.5%	26.7%
c1cc(OCCCCCOc2cccc(-c3nc4ccccc4[nH]3)c2)cc(-c2nc3ccccc3[nH]2)c1	9.28% (active)	2.5% (active)	26.4%	3.69% (active)	25.7%	6.47% (active)	36.4%	9.68% (active)	-18.9% (active)	-13.5% (active)
O=C(NCCCCO)c1cncnc1Nc1ccc2c(ccn2Cc2cccc(F)c2)c1	106%	85.1%	87.7%	67%	98.7%	86.3%	79.8%	69.5%	103%	88.3%
CCN(CC)C(=O)C1=C(C)NC(=O)NC1c1ccc2c(c1)OCO2 (stereo not given)	108%	99%	107%	81.4%	100%	103%	93.1%	111%	104%	104%

Structure (SMILES)	growth [1]	growth [2]	growth [3]	growth [4]	growth [5]	growth [6]	growth [7]	growth [8]	growth [9]	growth [10]
COc1ccc(C(=O)C/C(=C\c2ccc(O)c(OC)c2)C(=O)NN)cc1	90.8%	94%	89%	67.9%	111%	85.4%	77.9%	105%	73.8%	87.5%
Clc1ccc(-c2cc(-c3ccccc3)nc(N3CCN(CCCNc4ccnc5cc(Cl)ccc45)CC3)n2)cc1	12.4%	80.1%	-90.2% (active)	-52% (active)	40.5%	3.37% (active)	-31.5% (active)	69.5%	2.6% (active)	2.31% (active)
C=C[C@@]1(C)CC(=O)[C@@H](C(C)(C)c2cn(C)c3ccc(Br)cc23)C[C@@H]1O[Si](C)(C)C(C)(C)C	97.8%	99.3%	97.6%	94%	98.1%	111%	90.2%	106%	89.5%	94.7%
Cc1[nH]c(C(=O)Nc2ccccc2OC2CCN(CCN3CCOCC3)CC2)c(Cl)c1Cl	101%	86%	97.7%	51.9%	69.7%	94.7%	84%	71.6%	89.4%	72.6%
CCCCCCCCCCOC(=O)c1nn(C(C)=O)c2cc(C)c(C)cc12	104%	91.6%	102%	71.7%	104%	97.1%	88.8%	79.1%	92.2%	82.7%
COc1ccc(CN2C(=O)OC(C)(COC(C)=O)C2=O)cc1 (stereo not given)	111%	107%	99.8%	95%	104%	102%	94.8%	103%	99.5%	95.6%
Cc1ccc(NC(=O)c2cc3ccccc3cc2O)c(C)c1	91.8%	79.6%	89.7%	69.2%	93.8%	91.7%	66.5%	68.4%	67.8%	104%
COc1c2c(cc3c1C(=O)N[C@@H]1[C@@H](O)[C@@H](O)[C@H](O)C[C@@H]31)OCCO2	100%	98.2%	103%	86.4%	95.7%	103%	94%	104%	105%	99.6%
C=C1C(=O)O[C@H]2[C@H]1CC/C(COC(=O)NCc1ccc(Cn3c(=O)sn(-c4ccc(I)cc4)c3=O)cc1)=C\CC[C@@]1(C)O[C@@H]21	89.7%	98.4%	79.1%	54.4%	79.9%	69.7%	71.5%	87.7%	-14.3% (active)	5.6% (active)
COC1/C=C/OC2(C)Oc3c(C)c(O)c4c(O)c(c(/C=N/N(c5ccccc5)c5ccccc5)c(O)c4c3C2=O)NC(=O)C(C)=C/C=C/C(C)C(O)C(C)C(O)C(C)C(OC(C)=O)C1C (stereo not given)	82.2%	67%	70.9%	65.8%	55.8%	65%	66.8%	91.3%	21.7%	35.1%
COc1ccc(C/C(C)=C(\c2ccc(Cl)cc2)c2ccc(OCCCN(C)C)cc2)cc1	111%	94.1%	78.8%	62.4%	86.7%	90%	87.3%	114%	56.9%	40.9%
Cc1cc(O)cc(-c2nn(C)cc2-c2cc(N3CCOCC3)nc(-c3cccnc3)n2)c1	51.5%	52.3%	32.3%	30.5%	51.6%	37.9%	43.9%	-36.3% (active)	24.3%	26.8%
Nc1nc(N(Cc2ccccc2)c2ccccc2)c2cn[nH]c2n1	111%	75.3%	85.8%	75%	92.2%	71.2%	31.9%	69.9%	92.6%	62.2%
COc1cc(-c2ccc(-c3ccc(C(=N)N)cc3)s2)cc(OC)c1OC	83.9%	75.4%	71.4%	79.3%	113%	91.1%	63.4%	89.2%	26.9%	-2.06% (active)
Nc1ccc(Br)cc1C(F)(F)F	104%	109%	99.8%	88.1%	108%	96.5%	104%	107%	101%	108%
CC1SC(c2ccccc2O)N(NC(=O)CCC(=O)c2nc3ncccc3[nH]2)C1=O (stereo not given)	95.8%	85.7%	101%	66.9%	103%	97.4%	80.3%	90.6%	116%	123%
COc1ccc(N=C2NN=C(c3c[nH]c4ccccc34)CS2)cc1OC	19.1%	63.3%	70.7%	35.9%	96%	62.8%	63.8%	62.5%	39.5%	39.9%
COc1cc2ncnc(Nc3ccc(S(=O)(=O)Nc4nccs4)cc3)c2cc1OCCCN1CCCC1	114%	107%	99.9%	84.9%	123%	108%	100%	104%	100%	104%
COc1ccc(Oc2ccc(/C=C/C(=O)c3ccc(OC)c(OC)c3)cc2)cc1	89%	79.4%	86.7%	70.9%	105%	92.5%	85.5%	90.3%	70.3%	-9.69% (active)
C/C(=N\Nc1ccccc1)c1ccc(NC2=CC(=O)c3ccccc3C2=O)cc1	55.6%	74%	63.5%	38.8%	81.5%	48.2%	43.8%	110%	62.7%	63%
COc1ccc(C=Nc2c(C(=O)Nc3cccc(Cl)c3C)sc3nc(C)c(C(=O)/C=C/c4ccc(OC)cc4)cc23)cc1	42.2%	43.2%	21%	35.9%	36.5%	36.1%	24%	-4.79% (active)	19.7%	52.2%
O=S(=O)(N=C1C(Cl)=C(Cl)C(=NS(=O)(=O)c2ccccc2)C(Cl)=C1Cl)c1ccccc1	14%	107%	87.6%	89.5%	95.3%	-22.5% (active)	5% (active)	96.8%	73.6%	55%
O=C(/C=C/c1cccc(Oc2ccccc2)c1)c1ccc(Nc2nc(Nc3ccc(F)cc3)nc(Nc3ccc(Cl)cc3)n2)cc1	69.1%	106%	123%	91.8%	130%	98.6%	104%	113%	116%	-35.6% (active)
N=C(N)c1ccc(-c2ccc(-c3ccccc3)o2)o1	45.1%	51.9%	39%	41.9%	60.5%	38.5%	37.4%	48.7%	15.4%	15.6%
COc1ccc2cc(C(=O)N3CCC([C@@H](C)C(=O)NCc4ccc5c(c4)OCO5)CC3)[nH]c2c1	63.6% [50 µM]	73.4% [50 µM]	53.2% [50 µM]	41.5% [50 µM]	27.1% [50 µM]	29.4% [50 µM]	60.3% [50 µM]	80.4% [50 µM]	85.8% [50 µM]	78.2% [50 µM]
CCN1C(=O)N(CC)C2C1NN=c1s/c(=C\c3ccc(OC)cc3)c(=O)n12 (stereo not given)	34.5%	51.9%	24.9%	39.3%	66.2%	28.5%	25.5%	11.8%	9.06% (active)	14%

Source: PubChem BioAssay (NCI)
